KDM5B inhibitor: KDM5B demethylase inhibition; 220,000 tested, 2.6% active; KDM5B demethylase, FDH-coupled NADH fluorescence (FDH is formaldehyde dehydrogenase); Potency, µM (series often up to 57.7 µM), actives largely listed as inhibitors; active = well fitted inhibition curve with a large enough effect; also: nearly all actives have a fitted effect of over 70% in size
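qHTS format, multiple compound concentrations. Buffer 50 mM HEPES pH 7.5/0.01% Tween-20; 200 nM KDM5BΔAP final; 10 min compound preincubation; substrate-mix levels 12.5 µM peptide, 25 µM α-KG, 0.25 mM NAD⁺; 30 min RT; ΔRFU.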
Hits are given with their value; 0 = inactive. The full list was thinned out, with hits kept by preference.

SMILES	KDM5B inhibitor
CCc1nc2nccc(-c3ccc4c(c3)OCCCO4)n2n1	28µM
Cc1cccc(OCc2nc3c(C)cccc3[nH]2)c1	0
C=CCNC(=O)c1ccc(N2CC3CC(C2)[C@H]2CCCC(=O)N2C3)nc1 (stereo partly specified)	25.1µM
COc1cccc(-c2cc3c(=O)n(CC(O)c4cccc(C#N)c4)ccn3n2)c1 (stereo unspecified)	22µM
CC(C)c1ccc(C2C(c3ccccc3)=C(O)C(=O)N2Cc2ccccn2)cc1 (stereo unspecified)	0
CCOC(=O)C(N)CO (stereo unspecified)	0
Cc1ccc(C2=NN(C(=O)c3ccco3)C(c3ccc4nccnc4c3)C2)cc1 (stereo unspecified)	0
Cc1cc(C(=O)NCC(=O)Nc2c(C)cccc2C)c2ccccc2n1	0
COc1cccc(CNC(=O)Cn2c(=O)c3c(ncn3C)n(C)c2=O)c1	0
CCOC(=O)CN1CCN(C(=O)CCc2cc3cc(OC)ccc3[nH]c2=O)CC1	32µM
COc1ccc2[nH]c(=O)c(CN(C(=O)c3ccccc3Cl)c3ccccc3)cc2c1	0
Cc1cccc(Cn2c(-c3ccc(Cl)cc3)nc(C)c(CCO)c2=O)c1	0
Cc1ccc(-c2ccc3nnc(CNC(=O)c4ccc(F)c(F)c4)n3n2)cc1C	32µM
CC(Cl)C(=O)NC(=O)NC(C)(C)C (stereo unspecified)	0
COc1c(C)cccc1-c1nc(C2CCOC2)no1 (stereo unspecified)	0
CC(C)c1nnc2ccc(N3CCCC(C(=O)O)C3)nn12 (stereo unspecified)	0
COC(=O)c1ccccc1NC(=O)O[C@@H]1CO[C@H]2[C@@H]1OC[C@@H]2Nc1nccc(-c2ccc3c(c2)OCO3)n1	28µM
COCCCn1c(C)cc(C(=O)N2CCCC(c3[nH]ccc3C(N)=O)C2)c1C (stereo unspecified)	18µM
CCCC(=O)NC1CCN(c2cnn(CC3CC3)c(=O)c2)CC1	0
CCn1cnc2c1c(=O)n(CC(=O)OCc1ccc(C(C)C)cc1)c(=O)n2Cc1ccccc1	0
O=C(Cc1cccc(Cl)c1)NCc1ccnc2[nH]ccc12	0
COc1ccc(NC(=O)[C@H]2C[C@H](CCSC)N[C@]23C(=O)Nc2ccc(F)cc23)cc1	0
O=[S+]1([O-])NCC2(CCCN(Cc3cccc(C(F)(F)F)c3)C2)Oc2ncccc21 (stereo unspecified)	0
O=C(OCCOc1ccccc1F)c1ccc2nccnc2c1	0
CC(Oc1cccc2ccccc12)C(=O)NC1(C#N)CCCCC1 (stereo unspecified)	0
SMILES	KDM5B inhibitor
CCC(O)C1=C(c2ccccc2)Oc2ccccc2C1c1ccccc1 (stereo unspecified)	0
O=C(COc1ccc(Cl)cc1)NCc1ccc(-c2nn3cnnc3s2)cc1	0
COc1cc2c(cc1OC)C(C)N(CC(=O)Nc1ccc(C)c(C)c1)CC2 (stereo unspecified)	0
COc1ccccc1CC(=O)NCc1nnc2ccc(-c3ccc(C)c(C)c3)nn12	32µM
O=C(Cc1ccccc1Cl)N1CCC[C@H]1c1nc(-c2ccc(F)cc2)no1	0
O=C(Nc1cccnc1)c1ccc2c(c1)OCCN(c1cccc(OC(F)(F)F)c1)C2	0
COc1ccc(C(=O)NCCc2noc(-c3ccccc3)n2)cc1F	0
COCCn1cnnc1SCc1cccc(Cl)c1	0
O=C(NCc1c[nH]c2ncccc12)c1cccc(Cl)c1	0
CSCCC(NC(=O)c1ccc(Cl)cc1Cl)C(=O)Nc1cccc(C(C)=O)c1 (stereo unspecified)	0
COc1cc(NC(=O)Cn2c(-c3ccc(F)cc3)nc(C)c(CCO)c2=O)cc(OC)c1OC	0
O=C(CCc1nc2ccccc2[nH]1)N1CCC(c2noc(-c3ccccn3)n2)C1 (stereo unspecified)	0
COc1ccc([C@@H](NC(=O)c2ccc3cccc(F)c3n2)C2CC(O)C2)cn1 (stereo partly specified)	22µM
COc1ccc(C(=O)N2CC[C@H](c3nnc(-c4ccccc4OC)o3)C2)cc1OC	0
CC(C)C[C@@H]1N[C@H](C(=O)N2CCC(NC(=O)c3ccccc3)CC2)Cc2c[nH]c3cccc1c23	0
COCCCNC(=O)C1CCCN(Cc2ccncc2)CCC(=O)NCC1 (stereo unspecified)	25µM
Cc1cn2c(=O)cc(COC(=O)CSc3ccccc3)nc2s1	0
CCc1cc2c(=O)c(-c3nncn3-c3ccccc3)coc2cc1OCC(=O)NCC(=O)O	0
CCN(C)Cc1cccc(CNC(=O)c2cc(C)nc3ccccc23)c1	0
COCCCNC(=O)c1c[nH]c2ncccc12	0
Cc1ccsc1C(=O)Nc1ccc(-c2nnc3n2CCCC3)cc1	0
CC1CCC(NC(=O)C2CC(=O)Nc3cc(F)ccc32)CC1 (stereo unspecified)	0
Cc1cccc(OCC(O)Cn2c(N)nc3c2c(=O)n(C)c(=O)n3C)c1 (stereo unspecified)	0
COc1cccc(-c2cc3c(=O)n(CCNC(=O)c4cc(Cl)ccc4F)ccn3n2)c1	25µM
COc1ccc(-c2cnc(N)nc2-c2ccc(OCc3ccccc3)cc2O)cc1	0
SMILES	KDM5B inhibitor
COc1ccc(C(=O)NCc2nnc3cc(-c4nc(C(C)C)no4)ccn23)cc1F	10µM
O=C(CNC(=O)c1ccccc1)NCc1nnc2ccc(-c3ccccc3)nn12	31.6µM
CCOC(=O)c1ccc(NC(=O)Cn2c(N3CCc4ccccc4C3)nc(C)cc2=O)cc1	0
COc1ccc(NC(=O)c2ccc3c(c2)OCC(=O)N(C)C3)c(F)c1	0
COc1ccc(-c2[nH]nc3c2C(c2ccc4c(c2)OCO4)CC(=O)O3)cc1 (stereo unspecified)	0
COc1ccc(-c2cc(C(=O)OCC#N)c3ccccc3n2)cc1OC	0
Cn1nc2n(c1=O)CCN(C(=O)c1cccc(C#N)c1)CC2	0
CCNC(=O)NC(=O)CN(C)C(C)C(C)(C)C (stereo unspecified)	0
COc1cc(-c2c(NC(=O)C(C)C)n(C)c3ccccc3c2=O)cc(OC)c1OC	0
O=C(CSc1ncc(C(F)(F)F)cc1Cl)N1CCc2ccccc21	0
Cn1c2c(c3ccccc31)CN(C(=O)Nc1ccccc1F)CC2	22µM
Cc1nnc(-c2cc(-c3cccc(F)c3)ccn2)n1CCc1ccccc1	0
CN(C)C(=O)c1cc2cccnn2n1	32µM
Cc1nn2c(c1-c1ccccc1-c1ccccc1)N(C(=O)c1ccn(C)n1)CCC2	0
CC(=O)NC1(C)CCCN(Cc2cc(-c3cccc(N4CCOCC4)c3)cs2)C1 (stereo unspecified)	0
Clc1ccc2nc(-c3nc(C4CCOC4)no3)cn2c1 (stereo unspecified)	22µM
CCCCCCn1nc(C(=O)OC(C)C(=O)NC(N)=O)c2ccccc2c1=O (stereo unspecified)	0
CN(C)CC(=O)N1C[C@@H]2C[C@H](C1)c1ccc(-c3ccccc3CN3CCOCC3)c(=O)n1C2	18µM
O=C(c1ccc2nc(-c3ccc(F)cc3)cn2c1)N1C[C@@H]2CCCN[C@@H]2C1	28µM
Cc1ccc(C(=O)NCC(=O)NCC#Cc2cccc(C(F)(F)F)c2)cc1	0
Cc1ccc(C(=O)NCc2nnc3cc(-c4nc(C(C)C)no4)ccn23)cc1F	7.08µM
Cc1ccccc1-n1nc(-c2c(C)nc3c(OCC(=O)OC(C)(C)C)cccn3c2=O)cc1C	20µM
CC(C)CN(C(=O)CSc1nc(CN2CCOCC2)nc2ccccc12)C1CCS(=O)(=O)C1 (stereo unspecified)	0
Cc1ccnc(NC(=O)CCC(=O)N(CC(=O)NCc2ccccc2)Cc2ccc(F)cc2)c1	0
O=C(NCc1ccccc1)c1nc2c(o1)CCN(Cc1ccc(F)cc1)CC2	0
SMILES	KDM5B inhibitor
COc1ccc(C(C)=O)cc1COC(=O)C1CC2CCCC(C1)C2=O (stereo unspecified)	0
Cc1ccc2c(Cl)cc(Cl)c(OCC(=O)NCC(F)(F)F)c2n1	0
CC(C)(C)c1ccc(-c2nnc(SCC(=O)NCc3ccco3)n2Cc2ccco2)cc1	0
COc1ccc(C2C3=C(CC(C)(C)CC3=O)Nc3ccccc3N2C(=O)C(C)C)c(OC)c1 (stereo unspecified)	0
Cc1ccccc1C(=O)N1CCCN(c2nnc3ccc(Cl)cn23)CC1	25µM
O=c1[nH]c(=O)n(Cc2ccccc2)c2c1CN(Cc1ccccc1Cl)CN2	0
Clc1cccc(-n2cccc2)c1	0
CC1(C(=O)NC2CC2)CCCc2cnc(Nc3ccccc3)nc21 (stereo unspecified)	0
O=C1CN(C(=O)Cn2ccc3c(Br)cccc32)CCN1	0

Screens (PubChem)
